In the library only some 18% were active in any assay of this set; here they are far more common.
Gal4-VP16 FLuc: VP16 counterscreen qHTS for inhibitors of ROR gamma transcriptional activity; hit rate 3.5% among 310,000; Potency, µM (highest dose often 53.6 µM), inactives show top-dose activity, negative = inhibition, usual class: inhibitors; Drosophila S2 Gal4-VP16 UAS-luciferase, luminescence, 20 h;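 further: Gal4-VP16 expression switched on by copper sulfate through the metallothionein promoter; potency means the concentration at half of the fitted maximal effect; nearly all actives have a fitted effect of over 50% in size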
RORgamma inh: qHTS for inhibitors of ROR gamma transcriptional activity. Nuclear receptor ROR-gamma (Mus musculus), P51450. Drosophila S2 Gal4-RORgamma UAS-luciferase reporter, 20 h. Potency, µM (series often up to 53.6 µM), for the others: at the top dose activity change, negative = inhibition, usual class: inhibitors. hit rate 5.4% among 310,000. AID 2551, 2010; further: potency means the concentration at half of the fitted maximal effect; nearly all actives have a fitted effect of over 60% in size
Target sequence (P51450 whole entry, looked up, the tested form may be a part): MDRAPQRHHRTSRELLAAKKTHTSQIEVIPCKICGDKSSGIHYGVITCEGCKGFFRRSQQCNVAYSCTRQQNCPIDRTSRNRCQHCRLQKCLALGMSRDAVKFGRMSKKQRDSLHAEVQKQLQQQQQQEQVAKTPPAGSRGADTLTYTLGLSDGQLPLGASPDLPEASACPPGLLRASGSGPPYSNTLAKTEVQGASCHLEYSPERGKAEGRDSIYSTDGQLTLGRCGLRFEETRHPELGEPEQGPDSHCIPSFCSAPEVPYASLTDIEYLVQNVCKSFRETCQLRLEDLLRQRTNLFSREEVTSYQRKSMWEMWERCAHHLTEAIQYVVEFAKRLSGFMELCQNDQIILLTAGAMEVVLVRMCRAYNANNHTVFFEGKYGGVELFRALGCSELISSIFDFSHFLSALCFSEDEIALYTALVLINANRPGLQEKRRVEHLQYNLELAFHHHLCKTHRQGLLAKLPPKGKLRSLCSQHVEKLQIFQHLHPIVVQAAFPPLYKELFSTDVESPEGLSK
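Stable Schneider cell line, Gal4 DNA-binding domain fused to ROR gamma, UAS-luciferase. Cmpd 1 hr RT → CuSO4 700 uM final → 20 hr RT → luciferase reagent 10 min → luminescence.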
IL1B secr inh: qHTS for Inhibitors of Inflammasome Signaling: IL-1-beta AlphaLISA Primary Screen; activity change, % at 57.5 µM; THP-1 LPS/ATP IL-1B secretion, AlphaLISA, 16 h; active compounds read low; hit rate 4.7% among 360,000; in the data active means activity change below about -50%; inconclusive means mostly about -30% to -49%
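THP-1 cells pretreated 1 hr with compounds (up to 57.5 uM final), then stimulated with LPS (250 ng/mL final) plus ATP (1.25 mM final); secreted IL-1B measured by AlphaLISA after 16 hr, decreased signal indicating inhibition.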
LDHA block: qHTS assay for inhibitors of human lactate dehydrogenase; L-lactate dehydrogenase A chain (Homo sapiens), P00338; purified LDHA, NADH/diaphorase-resazurin fluorescence; active compounds read low; activity change, % (values are at about 110 or 230 µM); hit rate 0.15% among 480,000; AID 1347041, 2019; in the data active means activity change below about -30%; inconclusive means mostly about -25% to -30%;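 further: plate controls were DMSO wells for no effect and wells without enzyme for full effect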
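Enzyme activity of human lactate dehydrogenase 5 (2 nM; 0.06 mM NADH, 0.2 mM pyruvate, 5 min, RT) is measured via a resazurin/diaphorase fluorescence readout of residual NADH.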
TDP1 cell CPT: qHTS for Inhibitors of human tyrosyl-DNA phosphodiesterase 1 (TDP1): qHTS in cells in presence of CPT; chicken DT40 Tdp1-/-;hTDP1 cells + 20 nM CPT, ATP luminescence, 48 h; Potency, µM (titrated, usually from 46.2 µM), for inactives: at the top dose activity change, negative = growth inhibition, actives largely listed as inhibitors; hit rate 12% among 420,000; AID 686979, 2013; further: potency means the concentration at half of the fitted maximal effect; nearly all actives have a fitted effect of over 55% in size
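Chicken DT40 Tdp1-/- cells stably complemented with human TDP1 were seeded at 400 cells/well in medium containing 20 nM camptothecin, exposed to pin-transferred compounds, and grown at 37 °C for at least 48 hr. Viability was read as ATP luminescence.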
TDP1 cell noCPT: qHTS for Inhibitors of human tyrosyl-DNA phosphodiesterase 1 (TDP1): qHTS in cells in absence of CPT. DT40 Tdp1-/- hTDP1 cells, no CPT, ATP luminescence, 48 h. Potency, µM (doses to about 46.2 µM), for inactives: at the highest dose activity change, negative = growth inhibition, usual class: inhibitors. AID 686978, 2013. hit rate 15% among 420,000; further: potency means the concentration at half of the fitted maximal effect; nearly all actives have a fitted effect of over 55% in size
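Chicken DT40 Tdp1-/- cells complemented with human TDP1, screened without camptothecin (DMSO vehicle only), 400 cells/well. Compounds pin-transferred, cells incubated at 37 °C for at least 48 hr. Growth read as ATP-dependent luminescence (CellTiter-Glo, 30 min at RT).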
Numbers without * were called inactive; ? = inconclusive; · = no result shown; ! = not active in a repeat. Unless noted, the call rests on the fitted dose curve; in most records, active means well fitted curve in the direction sought with a large enough effect; inconclusive means small, poorly fitted or top-dose-only effect, or another doubt; inactive means no such curve, though single readings can be large; an effect the other way counts as inactive or inconclusive. Unless noted, on the % scale 0 is the no-effect control and ±100 the full control effect.

SMILES | Gal4-VP16 FLuc | RORgamma inh | IL1B secr inh | LDHA block | TDP1 cell CPT | TDP1 cell noCPT
CCCCCCCCCCCCCCCCn1cc[n+](Cc2ccccc2)c1C | 7.1µM* | ? | · | · | · | ·
COc1ccc([N+](=O)[O-])cc1CN1CCN(c2ncc(Cc3ccccc3)cn2)CC1 | · | · | -8 | -2 | 21µM* | 18µM*
CCOc1ccc(NCc2cccn2-c2nnc(N3CCC(C(=O)NCCCN4CC(C)CC(C)C4)CC3)s2)cc1 (stereo unspecified) | -11% | -38% | -82* | 9 | ? | ?
O=C(NC1(O)C(=O)c2ccccc2C1=O)c1c(Cl)cccc1Cl | -9% | 12% | 7 | 2 | ? | 26µM*
O=C(Cn1ncc(Cl)c(Cl)c1=O)NC1CCS(=O)(=O)C1 (stereo unspecified) | 18% | -4% | -6 | -1 | 23µM* | 21µM*
COCCOc1cc(NC(=O)c2cccc(OC)c2)c(Cl)cc1Cl | -7% | 43% | 3 | -5 | -7% | ?
CCC(C)c1ccccc1NC(=O)COC(=O)c1ccc2[nH]c3c(c2c1)CCCC3 (stereo unspecified) | 20µM* | 6% | -11 | -4 | 16µM* | 18µM*
CCc1c(N)nc(N)nc1Nc1ccccc1C | · | · | -18 | 3 | ? | 16µM*
CCCN1C(=O)C(O)(c2c(C)[nH]c3ccccc23)c2ccccc21 (stereo unspecified) | 4% | 1% | 0 | 0 | 5.2µM* | 5.2µM*
CC1CCCCC1NC(=O)c1csc2ccccc12 (stereo unspecified) | · | · | · | 5 | · | ·
COc1ccccc1C(=O)N1CCN(C(=O)c2oc3c(C)c(C)ccc3c2C)CC1 | · | · | -27 | 0 | ? | 16µM*
O=C(O)c1cccc(N(CCO)CCO)c1 | 3% | -5% | 5 | -3 | -6% | 12%
CCSc1nc2ccccc2c(OCc2cc(C(=O)OC)ccc2OC)c1C(=O)OC | · | · | · | 2 | 18µM* | ?
O=C(CSc1ncnc2ccccc12)Nc1ccc(F)cc1F | · | · | · | 6 | · | ·
N#Cc1c(C(F)(F)F)cc(-c2cccs2)nc1SCC(=O)Nc1ccc(Cl)cc1 | · | · | · | -9 | 16µM* | ?
COc1ccccc1C(=O)Nc1nnc(-c2ccc(F)cc2)o1 | 11µM* | 7.9µM* | 0 | -3 | 7% | -28%
CC(C)c1ccc(C(=O)O)cc1 | · | · | · | 0 | · | ·
CC(C)c1ccccc1-n1c(SCC(=O)c2ccc3c(c2)NC(=O)CO3)nc2ccccc2c1=O | 7% | 2.8µM* | -29 | -4 | 18µM* | 23µM*
Cc1ccc(S(=O)(=O)[C@H]2CS(=O)(=O)C[C@@H]2N2CCN(c3ncccn3)CC2)cc1 | · | · | · | 2 | · | ·
COCCn1c(=S)[nH]c2cc(C(=O)N3CCN(c4cccc(Cl)c4)CC3)ccc2c1=O | ? | 11µM* | -16 | -6 | 21µM* | 4.1µM*
COc1cc(/C=C(/C#N)c2ccccn2)cc(Cl)c1OC(F)F | · | · | · | 0 | · | ·
COC(=O)/C=C1/N/C(=N\c2nc(C)cc(C)n2)N(c2cccc(C)c2)C1=O | 1% | ? | -69* | -2 | ? | ?
N#CCCn1c(-c2nonc2NC(=O)c2ccccc2Cl)nc2ccccc21 | 1% | -24% | 3 | -11 | -15% | -23%
CCOC(=O)CNC(=O)CSc1nc(-c2ccccc2)ns1 | 25% | ? | 12 | 1 | ? | ?

Bioassay records (PubChem)
